Experimental findings from PubChem BioAssay are described below.

The structures appear in SMILES notation.

A short description of this assay: probe aCHRDL2 binding to arrayed compounds – biochemical, biotinylated probe, 635/667 nm fluorescence, primary screen (AID 1100). As to conditions: small-molecule microarray, higher = more signal.
Regarding `CCOC(=O)C[C@H]1[C@H](OC(=O)Cc2ccc3c(c2)OCO3)[C@@H](NC(=O)C2CCCCC2)c2cc(OCCCO)ccc2N1C(=O)c1ccc2ccccc2n1`, the composite z-score was -0.529.

Take `CN1C(=O)C2C=CC(C(O)c3c(F)cccc3Cl)N(Nc3ccccc3)C2C1=O` (stereo unspecified): the composite z-score was 0.92.

Compound `COCCCNC(=O)[C@]1(Cc2ccccc2CN=[N+]=[N-])N=C(c2ccc(OCCCO)cc2)O[C@@H]1c1ccccc1` came in with a composite z-score of 0.775.

`[N-]=[N+]=NCc1ccccc1C[C@@]1(C(N)=O)N=C(c2ccc(OCCCO)cc2)O[C@@H]1c1ccccc1CN=[N+]=[N-]` gave a composite z-score of 0.378.

Consider `COC(=O)[C@@]1(Cc2ccc(OC)cc2)[C@H]2c3cc(C(=O)N4CCCC4)n(CCc4cc5ccccc5[nH]4)c3C[C@H]2CN1C(=O)c1ccccc1`, for which the composite z-score came out at 1.43.

In turn, `COCCOC(=O)N1C(=O)[C@@]2(c3cc(C#Cc4ccc(OC)cc4)ccc31)[C@H](C(=O)NC[C@H](O)c1ccccc1)[C@H]1C(=O)O[C@H](c3ccccc3)[C@H](c3ccccc3)N1[C@@H]2c1ccc(O)cc1` returned a composite z-score of 0.234.

In turn, `C=CC[C@@]12N=C(c3ccc(OCCCO)cc3)O[C@@H]1c1ccccc1N(CCS(=O)(=O)c1ccccc1)C2=O` showed a composite z-score of 0.269.

Take `C=CCN1C(=O)[C@]2(CC=C)N=C(c3ccc(OCCCO)cc3)O[C@@H]2c2ccccc21`: the composite z-score was 1.1.

Compound `Cc1ccc(S[C@]2(C(=O)NCC(C)C)CC(=O)N(Cc3ccccc3Cl)[C@@H]2c2ccc(CO)cc2I)cc1` displayed a composite z-score of 0.791.

On to `COc1ccccc1CN1C(=O)c2ccccc2[C@](Cc2ccccc2I)(C(=O)NC(C)C)[C@@H]1c1ccc(CO)cc1`, for which the composite z-score was -0.0563.

In the case of `CCOc1cc(C(O)C2C=CC3C(=O)N(C4CCCCC4)C(=O)C3N2Nc2ccc(OC)cc2)ccc1O` (stereo unspecified), the composite z-score worked out at 0.913.

For `COCCOC(=O)N1C(=O)[C@@]2(c3cc(C#Cc4ccc(OC)cc4)ccc31)[C@H](C(=O)N1CCCCCCC1)[C@H]1C(=O)O[C@H](c3ccccc3)[C@H](c3ccccc3)N1[C@@H]2c1ccc(O)cc1`, the composite z-score came out at 0.522.

As for `C=C(C(=O)CC[C@H](OC(=O)c1cccnc1)c1ccc(CO)o1)C(C)C`, the composite z-score was -0.239.

Consider `COC(=O)[C@H](Cc1ccccc1)N1CC(/C=C/C2CC2)=C[C@@H]1[C@@H](O)Cc1ccccc1`, for which the composite z-score is -0.276.

`COC(=O)[C@@]1(Cc2ccc(OC)cc2)[C@H]2c3cc(C(=O)N(C)C)n(Cc4nc5ccccc5[nH]4)c3C[C@H]2CN1C(=O)c1ccccc1` registered a composite z-score of 0.958.

The compound `CN(C)C(=O)[C@]1(CCC(=O)OC(C)(C)C)N=C(c2ccc(OCCCO)cc2)O[C@@H]1c1ccccc1` returned a composite z-score of 1.01.

Take `COCCOC(=O)N1C(=O)[C@@]2(c3cc(C#CC4(O)CCCCCC4)ccc31)[C@H](C(N)=O)[C@H]1C(=O)O[C@H](c3ccccc3)[C@H](c3ccccc3)N1[C@@H]2c1ccccc1OCCO`: the composite z-score is -0.423.

`Cc1ccc(S[C@]2(C(=O)NCC(F)(F)F)CC(=O)N(Cc3ccccc3)[C@@H]2c2ccc(CO)cc2)cc1` showed a composite z-score of 0.767.

Regarding `COCCCNC(=O)[C@@]1(Sc2ccc(C)cc2)CC(=O)N(C2Cc3ccccc3C2)[C@@H]1c1ccc(CO)cc1I`, the composite z-score is 0.947.

`C=CC[C@]1(C(=O)N(C)C)N=C(c2ccc(OCCCO)cc2)O[C@H]1c1ccccc1N=[N+]=[N-]` displayed a composite z-score of 1.14.

`CCOC(=O)C1=CC[C@@H](c2ccccc2C(F)(F)F)N(S(=O)(=O)c2ccc(C)cc2)C1`: the composite z-score turned out to be 1.18.

The compound `CC(C)C(O)C1C=CC2C(=O)N(C)C(=O)C2N1N(c1ccccc1)c1ccccc1` (stereo unspecified) gave a composite z-score of 0.972.

For `CCOC(=O)C1=CC[C@@H](c2ccc([N+](=O)[O-])cc2)N(S(=O)(=O)c2ccc(C)cc2)[C@H]1c1ccccc1`, the composite z-score was 0.304.

Consider `[N-]=[N+]=NCc1ccccc1C[C@@]1(C(=O)N2CCCCC2)N=C(c2ccc(OCCCO)cc2)O[C@@H]1c1ccccc1N=[N+]=[N-]`, for which the composite z-score was 0.689.

With `C=C(/C(=C/C[C@@H](OC(=O)c1ccncc1)c1ccccc1OCCO)c1cc(C(=O)OC)ccc1OC)C(C)C`, the composite z-score was -0.151.

With `COCCOC(=O)N1C(=O)[C@@]2(c3cc(C#CC4(O)CCCCCC4)ccc31)[C@H](C(N)=O)[C@H]1C(=O)O[C@H](c3ccccc3)[C@H](c3ccccc3)N1[C@@H]2c1ccc(O)cc1`, the composite z-score was -0.0074.
